Laboratory results as given in PubChem BioAssay AID492948 (National Center for Advancing Translational Sciences (NCATS), 2010).
Results filed as inconclusive are left out. Activity calls are given as the source filed them. The call rests on the fitted dose curve; in most records, active means well fitted activation curve with a large enough effect; inconclusive means small, poorly fitted or top-dose-only effect; inactive means no such curve, though single readings can be large or run the other way.

Experiment: qHTS Assay for Agonists of the Relaxin Receptor RXFP1: V1B Hit Validation;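 further: counter-screen in HEK293 cells expressing V1B rather than RXFP1 for selectivity; nearly all actives have a fitted effect of over 65% in size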;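 on activation: cAMP accumulation with PDE4 inhibitor Ro 20-1724 present during compound exposure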
Settings: HEK293 V1B cells, cAMP TR-FRET, 30 min; series mostly up to 115 µM
Outline: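 HEK293 cells expressing V1B, 2000/well, treated 30 min at 37C with compound plus PDE4 inhibitor Ro 20174; cAMP by HTRF TR-FRET (665/615 nm). Normalized to buffer and 29 nM porcine relaxin; EC50 from Hill fit.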
Potency means the concentration at half of the fitted maximal effect.

Potency, active:
CN(C)S(=O)(=O)c1cccc(COc2ncnc3c(Cl)cc(Cl)cc23)c1 27.5 µM
CCc1ccc(-c2nc3ccc(Br)cc3c(C(=O)O)c2C)s1 3.46 µM
O=C(O)c1cc(-c2ccco2)nc2ccc(Br)cc12 19.4 µM
COc1ccc(CN2C(=O)c3cccnc3C2=O)cc1S(=O)(=O)N1CCCCC1C (configuration not stated) 8.68 µM
COc1ccc(CN2C(=O)c3cccnc3C2=O)cc1S(=O)(=O)NC1CCCCC1C (configuration not stated) 38.9 µM
O=C(NC1CCCCCC1)c1cc2c(=O)n3ccccc3nc2s1 38.9 µM
O=C(COc1ncnc2scc(-c3ccccc3)c12)NCCN1C(=O)CSC1=O 19.4 µM
CCS(=O)(=O)c1nc(S(=O)(=O)c2ccc(Cl)cc2)c(N2CCN(CCO)CC2)s1 34.6 µM
CCCN(CCC)S(=O)(=O)c1cc(CN2C(=O)c3cccnc3C2=O)ccc1OC 30.9 µM
Cn1c(N)c(C(=O)CSc2nn(-c3ccc(F)cc3)c(=S)s2)c(=O)n(C)c1=O 19.4 µM
Cc1cc(C)n2nc(C(=O)Nc3ccc4c(c3)OCCO4)nc2n1 6.15 µM
CCN(CC)S(=O)(=O)c1ccc(N2CCOCC2)c(NC(=O)c2cccc(C#N)c2)c1 47.3 µM
O=C(O)CSc1ccnc2cc(Cl)ccc12 21.8 µM
O=c1oc2cc(O)c(Cl)cc2c2ccccc12 6.9 µM
Cc1cc(C(=O)COC(=O)Cn2cnc3c2c(=O)n(C)c(=O)n3C)c(C)n1C 13.8 µM
CCN(CC)S(=O)(=O)c1ccc2c(c1)N(CC(=O)Nc1cccnc1Cl)C(=O)CO2 17.3 µM
Cn1c(=O)c2sccc2n2c(CCCC(=O)NCc3cccnc3)nnc12 19.4 µM
CC[N+](CC)(CCCCS(=O)(=O)[O-])CCNP1(=O)C=C(c2ccccc2)OC(c2ccccc2)=C1 38.9 µM
COc1ccc(S(=O)(=O)N2CCOCC2)cc1NC(=O)CSc1nnc2ccccn12 3.88 µM
COc1cccc(C(=O)CSc2nnc(-c3cc(OC)cc(OC)c3)o2)c1 10.9 µM
CCc1cc2cc3c(cc2nc1SCC(=O)Nc1nccs1)OCO3 19.4 µM

Potency, inactive:
Cc1cc(C)c(NC(=O)CS(=O)CC(=O)Nc2ccc(F)cc2F)c(C)c1 (configuration not stated)
Cc1cccc(-c2nnc(SCC(=O)NC3CC3)n2C)c1
O=C(Nc1ccccc1C(=O)N1CCOCC1)c1ccco1
O=C(Nc1ccccc1C(=O)NCc1ccco1)c1ccco1
O=C(Nc1ccccc1C(=O)NCCc1ccc(O)cc1)c1ccco1
CN(Cc1ccccc1)C(=O)c1ccccc1NC(=O)c1ccco1
COCCNC(=O)NC(=O)COC(=O)C12CC3CC(CC(NC(C)=O)(C3)C1)C2
CC(C)c1ccccc1NC(=O)c1ccccc1NC(=O)C1CCCCC1
O=C(Nc1ccccc1C(=O)Nc1ccccc1C(=O)NCc1ccco1)c1ccco1
Cc1ccc(-c2ccc3nnc(SCC(=O)NCC4CCCO4)n3n2)cc1 (configuration not stated)
Nc1c(S(=O)(=O)O)cc(NC(=O)c2ccccc2)c2c1C(=O)c1ccccc1C2=O
Cn1c(N)c(C(=O)CSc2nnc(NC3CCCCC3)s2)c(=O)n(C)c1=O
O=C(O)c1ccc(N=C2NC(=O)C(CO)(CO)S2)cc1
CN(C)c1ccc(C(=S)N2CCN(S(=O)(=O)c3ccccc3)CC2)cc1
O=C(O)c1ccc(CN2C(=O)c3ccc(C(=O)O)cc3C2=O)cc1
Cc1ccccc1NC(=O)CNc1ccccc1C(=O)NCc1ccco1
